The values below come from PubChem BioAssay (EPA / NIEHS).

Several values for one entry are separate records, joined by “and”; a condition that tells them apart may be missing. Equal values may be shown once. A structure can be active in one record and inactive in another. Activity calls are given as the source filed them. How the source made its calls: active means hit-call score of the fitted dose curve at least 0.9, where 1 is the maximum; inactive means score below 0.9.

Broadly, the AC50 is the concentration at which the activity in the assay is half-maximal.

Read-out in the assay: Interleukin-8 (IL8), CXCL8 (gene 3576)
The assay can be described thus: BSK_BE3C_IL8: BioMAP Diversity Plus: BE3C Assay for Interleukin-8 (IL8) Biomarker Activity (AID 2284280). Particulars: primary human bronchial epithelial cells. On the procedure:
BSK_BE3C is a cell-based, multiplexed-readout assay that uses bronchial epithelial cell, a human lung primary cell, with measurements taken at 24 hours after chemical dosing in a 96-well plate.BSK_BE3C_IL8 is an assay component measured in the BSK_BE3C assay. It measures IL-8 antibody related to regulation of gene expression using ELISA technology.Data from the assay component BSK_BE3C_IL8 was analyzed at the endpoint, BSK_BE3C_IL8, in the positive analysis fitting direction relative to DMSO as the negative control and baseline of activity. Using a type of binding reporter, gain or loss-of-signal activity can be used to understand protein changes. To generalize the intended target to other relatable targets, this assay endpoint is annotated to the 'cytokine' intended target family, where the subfamily is 'interleukins'.
The levels of cell surface (or secreted, indicated by the prefix "s") biomarker endpoints were measured by ELISA. Overt cytotoxicity to cells in confluent adherent cultures (all systems other than the BT system) was assessed by measuring total protein levels using sulforhodamine B (SRB) staining in parallel cultures at the time of biomarker measurements, indicated as SRB endpoints. For proliferation assays for adherent cell types, individual cell types are cultured at sub-confluence and relative cell numbers quantified by SRB staining at time points optimized for each system (48 h: 3C and CASM3C systems; 72 h: BT and HDF3CGF systems; 96 h: SAg system). SRB was performed by staining cells with 0.1% SRB after fixation with 10% TCA and reading wells at 560 nm.Viability and proliferation of PBMC (T cells) was quantified by Alamar Blue reduction for the SAg and BT systems. For PBMC viability (referred to as PBMC Cytotoxicity within the assay endpoint names), cells were plated (75,000/well in a 96-well plate) and then chemical samples added for 1 h before addition of activators, SEB and TSST-1 (20 ng/mL final concentration each). Cells were incubated for 90 h. Then, Alamar Blue (20 uL/well) (Invitrogen, Cat DAL1100) was added for 6 h, and the plates were read with a fluorescence microplate reader at 546/580 nm (excitation/emission). For PBMC proliferation, cells were plated and activated as above but incubated for only 16 h prior to addition of Alamar Blue. Plates were read after 6 h.
As to `FC(F)(F)C(F)(F)C(F)(F)C(F)(F)C(F)(F)C(F)(F)C(F)(F)CCI`, the AC50 is 0.662 µM (active) and the result was inactive. Regarding `FC(F)(F)C(F)(F)C(F)(F)CC1CO1` (stereo not given), the outcome was inactive.

For the compound `O=S(=O)(Cl)C(F)(F)C(F)(F)C(F)(F)C(F)(F)C(F)(F)C(F)(F)C(F)(F)C(F)(F)F`, the AC50 was 41.3 µM (active) and 21.5 µM (active). Turning to `C[Si](Cl)(Cl)CCC(F)(F)C(F)(F)C(F)(F)C(F)(F)C(F)(F)C(F)(F)F`, the result was inactive.

For `OCC(F)(F)C(F)(F)C(F)(F)C(F)(F)C(F)(F)C(F)(F)C(F)(F)C(F)(F)CO`, the AC50 was 19.7 µM (active) and 5.95 µM (active). With `O=C(O)C(F)(F)C(F)(F)C(F)(F)C(=O)O`, the result was inactive. For `CCN(CCO)S(=O)(=O)C(F)(F)C(F)(F)C(F)(F)C(F)(F)C(F)(F)C(F)(F)C(F)(F)C(F)(F)F`, the AC50 was 19.3 µM (active) and 11.8 µM (active).

`OCC(O)CC(F)(F)C(F)(F)C(F)(F)C(F)(F)C(F)(F)C(F)(F)C(F)(F)C(F)(F)F` (stereo not given): the outcome was inactive. As to `OCCCCC(F)(F)C(F)(F)C(F)(F)C(F)(F)F`, the result was inactive. As for `OCC(O)CC(F)(F)C(F)(F)C(F)(F)C(F)(F)F` (stereo not given), the result was inactive.

As for `O=C(O)CCC(F)(F)C(F)(F)C(F)(F)C(F)(F)C(F)(F)C(F)(F)C(F)(F)F`, the result was inactive. With `O=S(=O)(OCC(F)(F)F)C(F)(F)C(F)(F)C(F)(F)C(F)(F)F`, the result was inactive. For the compound `O=S(=O)(O)CCC(F)(F)C(F)(F)C(F)(F)C(F)(F)C(F)(F)C(F)(F)C(F)(F)C(F)(F)F`, the AC50 was 20.4 µM (active) and the outcome was inactive. Take `O=C(O)C(F)(F)C(F)(F)C(F)(F)C(F)(F)C(F)(F)C(F)(F)C(F)F`: the result was inactive. For the compound `C=CC(=O)OCCC(F)(F)C(F)(F)C(F)(F)C(F)(F)F`, the outcome was inactive. The same measure, in the same setting: next, `CCOC(=O)CC(=O)C(F)(F)C(F)(F)F`: “inactive”. Take `OCC(F)(F)C(F)(F)C(F)(F)CO`: the result was inactive.

As for `O=C(Cl)C(F)(F)C(F)(F)C(F)(F)C(F)(F)C(F)(F)C(F)(F)C(F)(F)F`, the AC50 was 15.9 µM (active) and the result was inactive. On to `O=C(O)CCC(F)(F)C(F)(F)C(F)(F)F`, for which the result was inactive.

For the compound `NCC(F)(F)C(F)(F)C(F)(F)C(F)(F)C(F)(F)C(F)(F)F`, the outcome was inactive. Turning to `OCC(F)(F)C(F)(F)C(F)(F)C(F)(F)C(F)(F)C(F)(F)CO`, the result was inactive.

As to `O=C(O)C(F)(F)OC(F)(F)C(F)(F)OC(F)(F)C(F)(F)OC(F)(F)F`, the result was inactive. Turning to `NC(=O)C(F)(F)C(F)(F)C(F)(F)C(F)F`, the result was inactive. Take `C=CC(=O)OCC(F)(F)C(F)(F)C(F)(F)COC(=O)C=C`: the AC50 was 13.2 µM (active) and 8.09 µM (active). As to `O=C(O)C(F)(F)C(F)(F)C(F)(F)OC(F)(F)F`, the outcome was inactive.

Consider `OCCCC(F)(F)C(F)(F)C(F)(F)C(F)(F)C(F)(F)C(F)(F)C(F)(F)C(F)(F)F`, for which the AC50 is 11.4 µM (active) and 8.23 µM (active).

`COC(F)(C(F)F)C(F)(F)F` (stereo not given): the result was inactive. `CNS(=O)(=O)C(F)(F)C(F)(F)C(F)(F)C(F)(F)C(F)(F)C(F)(F)C(F)(F)C(F)(F)F`: the AC50 was 30 µM (active) and 2.67 µM (active). As to `NC(=O)C(F)(F)C(F)(F)C(F)(F)C(F)(F)C(F)(F)C(F)(F)C(F)(F)F`, the outcome was inactive.

As to `O=C(Cl)C(F)(F)C(F)(F)C(F)(F)C(F)(F)C(F)(F)C(F)(F)F`, the outcome was inactive.

As for `O=S(=O)(O)CCC(F)(F)C(F)(F)C(F)(F)C(F)(F)F`, the outcome was inactive.

As to `CCN=C1C=CC(=C(c2ccc(N(CC)CC)cc2)c2ccc(N(CC)CC)cc2)c2ccccc21`, the AC50 was 4.21 µM (active) and 3.7 µM (active). In the case of `C=C(C)C(=O)OCC(F)(F)C(F)(F)C(F)(F)C(F)F`, the outcome was inactive. For the compound `O=C(O)C(F)(F)C(F)(F)C(F)(F)OC(F)(C(F)(F)F)C(F)(F)F`, the outcome was inactive.

Take `NC(=O)C(F)(F)C(F)(F)C(F)(F)C(F)(F)C(N)=O`: the result was inactive. The same measure, in the same setting: the same measure for `OC(O)C(F)(F)C(F)(F)F`: “inactive”; for `CN(C(=O)C(F)(F)C(F)(F)C(F)(F)F)[Si](C)(C)C`: “inactive”.
